# From article PMC5540273 (PLoS ONE, 2017)
# Experiments:
# [1] = test system: p38-delta; settings: concentration: 1 μM, replicates: in singlicate; n = 1
# [2] = test system: T1, p38-gamma; settings: concentration: 1 μM, replicates: in singlicate; n = 1
# T1 construct: gene MAPK12
# 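Also: KINOMEscan kinase panel screen.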
Compound,%Inh [1],%Inh [2]
O=c1cc(N2CCOCC2)nc2n(Cc3ccc(F)c(Cl)c3)ccn12 [GSK2297099],36%,0%
COc1cc2ncn(-c3cc(OCc4ccncc4)c(C(N)=O)s3)c2cc1OC [GSK336313],42%,0%
COc1cc2ncn(-c3cc(OCCCc4ccccc4)c(C(N)=O)s3)c2cc1OC [GSK205189],6%,0%
CCC(=O)c1c(-c2ccccc2)c2cc(Cl)ccc2c(=O)n1Cc1cc(S(C)(=O)=O)n(CC(F)F)n1,19%,0%
COC(=O)c1c(-c2ccccc2)c2cc(C)ccc2c(=O)n1Cc1ccccc1,21%,0%
CCC(=O)c1c(-c2ccccc2)c2cc(Cl)ccc2c(=O)n1Cc1ccc(C(=O)O)cc1,4%,0%
CCn1c(-c2ccoc2)nc2cnccc21 [SB-733887],25%,12%
Nc1nc(-c2ccccc2F)c(-c2ccnc3ccccc23)s1 [GW560459],36%,0%
CCn1c(-c2nonc2N)nc2ccccc21 [SB-693162/GW549034],0%,10%
COc1cc2nccc(Nc3cccc(Oc4ccccc4)c3)c2cc1OC.Cl [GW284543],22%,0%
Cc1cccc(-c2nc(Nc3ccc4c(cnn4C)c3)c3ccccc3n2)n1 [GW876731],0%,16%
COc1cccc(C2=C(N(C)c3ccccc3)C(=O)NC2=O)c1 [SB-334865],42%,0%
CCC(=O)c1c(-c2ccccc2)c2cc(Cl)ccc2c(=O)n1Cc1cc(C(=O)NC2CC2)n(C)n1,35%,9%
COc1cc(OC)cc(-c2cc3cnc(N)nc3nc2NC(=O)NC(C)(C)C)c1,0%,9%
CN(C)c1cc(-c2ccc3c(N)n[nH]c3c2)nc(N)n1 [GSK2219329],37%,0%
COc1cc(Nc2ccnc3ccc(C(F)(F)F)cc23)cc(OC)c1OC [GW577382],4%,0%
Cl.c1ccc(Cn2cnc3cc(Nc4ncnc5ccccc45)ccc32)cc1 [GW272142],39%,0%
O=C(NCCNc1ccnc(Nc2ccc(F)cc2)n1)Nc1ccc2c(c1)OCO2 [GSK1379882],37%,19%
Nc1ncnc2c1ncn2-c1cccc2ccccc12 [SKF-97184],0%,0%

Compound,%Inh [1],%Inh [2]
Cc1nc(N(C)[C@H]2CN(C(=O)CC#N)CC[C@H]2C)c2cc[nH]c2n1,0%,11%
COc1ccc(-c2cc3c(C)nc(N)nc3n([C@H]3CC[C@H](O)CC3)c2=O)cn1,0%,100%
Fc1cccc(CSc2nnc(-c3ccc4c(c3)CCO4)o2)c1,28%,21%
Cc1nnc(-c2ccc(C)c(-c3ccc(C(=O)O)cc3)c2)o1 [GW608005],2%,0%
Cc1ccccc1COc1cc(-n2cnc3cc(Cl)ccc32)sc1C(N)=O [GW813349],0%,20%
O=C1NC(=O)C(c2ccccc2)=C1Nc1cccc(O)c1 [SB-390534],0%,15%
COC(=O)c1c(-c2ccccc2)c2cc(Br)ccc2c(=O)n1Cc1ccc(NC(=O)CCC(=O)O)cc1,28%,21%
Nc1ncnc2c1ncn2-c1cccc(F)c1 [SKF-97560],0%,48%
CCC(=O)c1c(-c2ccccc2)c2cc(Cl)ccc2c(=O)n1Cc1cc(S(C)(=O)=O)n(CCC(C)(C)O)n1,32%,26%
Nc1n[nH]c2ncc(-c3ccccc3)cc12 [SB-517081],24%,31%
Nc1ncnc2c1ncn2-c1ccc(Cl)cc1 [AH2635],32%,0%
CCc1nc(-c2cccc(C)c2)c(-c2ccncc2)s1,0%,10%
Nc1nc(N)c2nc(-c3ccccc3)[nH]c2n1 [SKF-12778],19%,0%
CCS(=O)c1ccc(-c2coc3ccc(-c4nnc(C)o4)cc23)cc1 (centres unmarked),11%,0%
CC(C)(C)c1ccc(C(=O)Nc2cn3cc(-c4ccccc4)ccc3n2)cc1,34%,8%
COc1cc2ncn(-c3cc(OCc4ccc(S(C)(=O)=O)cc4)c(C(N)=O)s3)c2cc1OC [GW869979],0%,24%
Cc1ccc(-c2ccc3c(ccc4sc5c(c43)NC[C@@H](C)N=C5N(C)C)n2)cn1,10%,14%
COc1cc2ncn(-c3cc(OCc4ccncc4Br)c(C(N)=O)s3)c2cc1OC [GW854278],30%,10%
